Data as given in PubChem BioAssay AID1220 (Sanford-Burnham Center for Chemical Genomics, 2008).
Screen size: about 190,000 compounds; about 1,300 (0.68%) were called active. The entries come from a sample that favours actives as a whole. Values without a mark were called inactive. Cut-off read from the data, not from the text of the source: active = inhibition above about 50%; inactive = the rest.

The compounds below were run against Mannose-6-phosphate isomerase (Homo sapiens) (UniProt P34949) (assay: human PMI inhibitors, high substrate, primary screen, biochemical, fluorescence intensity, high mannose 6-phosphate (AID 1220)). Details: recombinant PMI enzyme, coupled fluorescence intensity; at 20 µM; active compounds read high.
Sequence of Mannose-6-phosphate isomerase (Homo sapiens) (P34949 whole entry, looked up): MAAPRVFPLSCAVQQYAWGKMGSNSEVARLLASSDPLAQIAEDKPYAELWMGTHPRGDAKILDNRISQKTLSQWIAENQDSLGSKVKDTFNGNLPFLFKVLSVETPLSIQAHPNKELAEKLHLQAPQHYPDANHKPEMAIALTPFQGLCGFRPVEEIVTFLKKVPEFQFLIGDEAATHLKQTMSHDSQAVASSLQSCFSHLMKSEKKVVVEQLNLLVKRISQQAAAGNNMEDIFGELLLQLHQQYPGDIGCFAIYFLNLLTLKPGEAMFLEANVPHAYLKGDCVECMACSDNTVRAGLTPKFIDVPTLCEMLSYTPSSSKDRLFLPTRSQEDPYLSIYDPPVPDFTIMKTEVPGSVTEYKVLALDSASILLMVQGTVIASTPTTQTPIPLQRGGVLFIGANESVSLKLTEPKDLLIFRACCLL
`CCN1C=CC2=C(C#N)C(N)C(C#N)(C#N)C(c3ccccc3C(F)(F)F)C2C1` (configuration not stated) showed an inhibition of 5.1%. Work on `CC(=O)Nc1ccc2nc(NC(=O)COc3ccc([N+](=O)[O-])cc3)sc2c1` yielded an inhibition of 9.4%. For `Cc1ccc(C(=O)Nc2ccc(Br)cc2)cc1S(=O)(=O)Nc1ccccn1`, the inhibition was 3.7%. `CCOc1cc(/C=C2\N=C(SCC)SC2=O)cc([N+](=O)[O-])c1OC(C)=O` was tested, and the inhibition was 53.1% (active). With `COC1CCCN(Cc2cn(C)nc2-c2ccc(Oc3ccccc3)cc2)C1` (configuration not stated) the inhibition was 8.1%. `N#CC1=C(N)N(c2ccccc2)C2=C(C(=O)CCC2)C1c1ccsc1` (configuration not stated) was tested, and the inhibition was 27.6%. With `Cc1c(NC(=O)c2cc3ccccc3o2)c(=O)n(-c2ccccc2)n1C` the inhibition was -16.9%. `CCOC(=O)/C(C#N)=C/c1cc2ccc(C)cc2nc1Cl` gave an inhibition of 21.5%. In the case of `COc1ccc(NC(=O)c2cc3c(=O)n4ccccc4nc3n2C)c(OC)c1`, the inhibition is reported as 6.3%. With `CN1CCN(c2ccccc2NC(=O)c2sc3ccccc3c2Cl)CC1` the inhibition was 62.3% (active). `CCOC(=O)c1c(-c2ccc(C)o2)csc1NC(=O)CN1CCCCC1` showed an inhibition of 20.2%. In the case of `O=S(=O)(NCc1ccc(F)cc1)c1cccc(S(=O)(=O)N2CCOCC2)c1`, the inhibition is reported as -0.5%. `CN(C)Cc1c(O)ccc2c3c(c(=O)oc12)CCCCC3` gave an inhibition of -2.7%. Compound `CCOc1cc(CNCc2ccncc2)cc(Br)c1OCc1ccc(F)cc1` has an inhibition of 5.1%. Compound `CCOC(=O)c1c(C)oc2c1c(C(c1cccnc1)N1CCN(C)CC1)c(O)c1ccccc12` (configuration not stated) has an inhibition of 28.8%. With `CCCCC(=O)OCC(=O)c1[nH]c(C)c(C(C)=O)c1C` the inhibition was -12%. `O=C(NCc1cccnc1)Nc1cccc(F)c1` showed an inhibition of -2.6%. In the case of `CCOC(=O)N1CCN(C(=S)Nc2cccc(C)c2C)CC1`, the inhibition is reported as 8.4%. `CC(=O)N1C(c2ccccc2)CC(=O)OC1c1ccc2c(c1)OCO2` (configuration not stated) showed an inhibition of 9.9%. Compound `COCC(C)NC(=O)C(C)Oc1ccccc1` (configuration not stated) has an inhibition of -3.4%. With `Cn1cc(S(=O)(=O)CC(=O)Nc2ccc3c(c2)OCCO3)c2ccccc21` the inhibition was 50.9% (active). With `Oc1ccc2oc3c(c2c1/C=N/n1cnnc1)CCCC3` the inhibition was 9.3%. For `Cc1nnc(C)c2c(C)n(C(c3ccccc3)c3ccccc3)c(C)c12`, the inhibition was 8%. Work on `COc1ccc(C(=O)Nc2cccc(C(C)=O)c2)cc1OC` yielded an inhibition of -4.1%. In the case of `O=C(c1cccc(F)c1)N1CCN(c2ccc([N+](=O)[O-])c3cccnc23)CC1`, the inhibition is reported as 62.3% (active). For `CCOc1cc(CNc2ccc(N3CCOCC3)cc2)cc(Br)c1OCC`, the inhibition was 14.8%. `CCOC(=O)Cn1nc(C)n(-c2c(C)cccc2C)c1=O` showed an inhibition of 8.1%. For `CN1CCN(C(=O)c2cc(-c3ccco3)on2)CC1`, the inhibition was -11%. Compound `CCN=c1sc(C(=O)OC)cc(=O)n1CC` has an inhibition of 3.7%. Compound `Cc1nn(-c2ccc(Cl)cc2)c(N)c1C(O)(CSc1nccn1C)C(F)(F)F` (configuration not stated) has an inhibition of 10.3%. With `N#C/C(=C\c1ccncc1)C(N)=O` the inhibition was 17.1%. `Oc1ccc2ccccc2c1C1Nc2cccc3cccc(c23)N1` gave an inhibition of 10.6%. For `O=C(Oc1c(CN2CCOCC2)cc(Cl)c2cccnc12)c1ccccc1Cl`, the inhibition was 57.1% (active). For `O=C(Nc1cccc(N=Cc2cc(Br)cc(Br)c2O)c1)c1ccco1`, the inhibition was 53.4% (active). In the case of `C/C(=N\Nc1ccc(F)cc1F)c1ccc(N2CCOCC2)cc1`, the inhibition is reported as -144%. In the case of `CN(C)c1ccc(Cl)cc1N`, the inhibition is reported as 53.2% (active). Compound `COc1ccc(C(C(=O)NC2CCCC2)N(Cc2ccccc2)C(=O)c2nsc(Cl)c2Cl)cc1` (configuration not stated) has an inhibition of 21.1%. Compound `O=C(NC1CCCCC1)C(c1ccco1)N(Cc1ccco1)C(=O)c1ccco1` (configuration not stated) has an inhibition of -4.5%. `Cc1nc2sccn2c1-c1csc(NCc2ccccc2)n1` gave an inhibition of 34.1%. `CC(C)c1ccc(N2C(=O)CC(Sc3ncn[nH]3)C2=O)cc1` (configuration not stated) was tested, and the inhibition was 22.4%. For `Oc1c(CN2CCc3ccccc3C2)cc(Cl)c2cccnc12`, the inhibition was 48.3%. Compound `COC(=O)c1ccccc1OCCOc1ccccc1C(=O)OC` has an inhibition of 2.8%. With `COCCCNC(=S)Nc1cccc2ncccc12` the inhibition was 54.4% (active). In the case of `CC(C)C1C(C#N)=C(N)Oc2n[nH]c(-c3ccccc3)c21` (configuration not stated), the inhibition is reported as 9%. Compound `COC(=O)c1ccc(/C=N/NC(=S)NCCN2CCOCC2)cc1` has an inhibition of -1.5%. With `CCNc1ccc2noc3c2c1C(=O)c1ccccc1-3` the inhibition was 46%. In the case of `CONC(=O)c1cc(OCC(F)(F)F)ccc1OCC(F)(F)F`, the inhibition is reported as -7.9%. For `O=[N+]([O-])c1ccc(O)c(C=Nc2ccc3c(c2)OCCO3)c1`, the inhibition was 52.8% (active). `Cc1sc2ncnc(SCC(=O)N3CCN(C(=O)c4ccco4)CC3)c2c1C` was tested, and the inhibition was 6.2%. `COc1cccc(CN2CCNC(=O)C2CC(=O)NCCn2ccc3ccccc32)c1OC` (configuration not stated) was tested, and the inhibition was 51.1% (active). Compound `O=c1[nH]c2ccc(Cl)cc2c(O)c1Cc1ccccc1` has an inhibition of 3.4%. In the case of `CCCCCCC(=O)N=Nc1c(O)[nH]c2ccc([N+](=O)[O-])cc12`, the inhibition is reported as 1.3%. Compound `COc1ccc(OC)c(C2CC(=O)N3CN(c4cccc(Cl)c4)CSC3=C2C#N)c1` (configuration not stated) has an inhibition of 35%. `Cc1c(C(=O)Nc2ccccc2)sc2nc[nH]c(=O)c12` was tested, and the inhibition was 8.6%. In the case of `CCCCCCCSc1nnc(-c2ccccc2N)c(=O)[nH]1`, the inhibition is reported as 13.6%. For `CCOC(=O)/C(=C/c1ccc(OC(=O)c2ccccc2)cc1)C(C)=O`, the inhibition was 4.7%. `CCCSc1nc2c3c(sc2c(=O)[nH]1)CC(C)(CC)OC3` (configuration not stated) was tested, and the inhibition was 4.6%. Compound `CS(=O)(=O)c1ccccc1-c1nc(-c2cccc(Cl)c2)no1` has an inhibition of 9.9%. With `C/C(=N\Nc1ccccn1)c1ccc(C(C)C)cc1` the inhibition was 11.6%. `COC(=O)C1C(=O)c2c([nH]c(C(=O)OC3CCCC3C)c2C)CC1C` (configuration not stated) gave an inhibition of 12.3%. `Cc1cc(-c2ccccc2)nc(N(C)N)c1S(C)(=O)=O` showed an inhibition of -2.2%. With `CC1=CC(C)(C)Nc2ccc(OS(=O)(=O)c3ccc(C)cc3)cc21` the inhibition was 51.5% (active). For `CCCC(=O)N1c2ccccc2C(=C2SC(C(=O)OC)=C(C(=O)OC)S2)C(=S)C1(C)C`, the inhibition was 32.9%. With `O=C(CN1C(=O)C2C3CCC(C3)C2C1=O)NCc1ccco1` (configuration not stated) the inhibition was 6.5%. Work on `COc1cnc(-c2ccccn2)nc1Sc1cccc(Cl)c1` yielded an inhibition of 2.4%. For `COc1ccccc1C(=O)OCC(=O)Nc1ccc(Cl)cn1`, the inhibition was 6.1%. Compound `Cc1nn(CC(=O)Nc2sc3c(c2C#N)CCC(C(C)(C)C)C3)c(C)c1[N+](=O)[O-]` (configuration not stated) has an inhibition of 21%. `CCOc1ccccc1NS(=O)(=O)c1c(C)noc1C` was tested, and the inhibition was 54.2% (active). For `COc1cc(CN2CCN(c3ccccc3F)CC2)cc(OC)c1O`, the inhibition was 24.9%. In the case of `O=P(CO)(Cc1ccccc1)Cc1ccccc1`, the inhibition is reported as 5%. `Cc1cc(C)nc(SCc2ccc(C(=O)N/N=C/c3ccccc3C(=O)O)cc2)n1` showed an inhibition of -6.2%. `O=C(CN1C(=O)c2ccccc2C1=O)N1CCOCC1` was tested, and the inhibition was 7.3%. In the case of `Cc1nnc(NC(=O)Oc2ccccc2)s1`, the inhibition is reported as 4.4%. `C/C=C(\C)CN1CCc2cc(OC)c(OC)cc2C1` was tested, and the inhibition was -34.9%. For `O=S(=O)(Nc1c(S(=O)(=O)c2ccccc2)c2nc3ccccc3nc2n1C1CCCCC1)c1ccccc1`, the inhibition was 59.7% (active). `C=CCn1c(=N)c(C(=O)OCC)cc2c(=O)n3cc(C)ccc3nc21` showed an inhibition of -2.4%. For `COc1ccc(NC(=O)CSc2cc(C)ccc2C)cn1`, the inhibition was 10.5%. `O=C(C1=C[C@@H](c2coc3ccccc3c2=O)C[C@@H](OCc2ccc(CO)cc2)O1)N1CCOCC1` gave an inhibition of -6.8%. `COc1cccc(-n2c(N)c(C#N)c3ccc([N+](=O)[O-])cc3c2=O)c1` was tested, and the inhibition was 16.8%. Compound `COc1cccc(C2CC(=O)NC3=C2C(=O)CCC3)c1` (configuration not stated) has an inhibition of -0.9%. `Cc1ccc(NCCC(=O)c2cccs2)cc1Cl` showed an inhibition of 18.9%. For `CSc1nc(-c2ccccc2)c(-c2ccccc2)[nH]1`, the inhibition was -9.1%. `COc1ccc(NC(=O)CSc2nc3c(c(=O)n2-c2ccccc2)SCC3)c(OC)c1` gave an inhibition of 2.7%. `CC(=O)c1ccc(-c2cccs2)s1` was tested, and the inhibition was 0.2%. `COc1ccc(NC(=O)CSc2ncnc3c2cnn3Cc2ccccc2)cc1` gave an inhibition of 8.2%. `CC(=O)Nc1cccc(NC(=S)Nc2ccc(F)cc2F)c1` was tested, and the inhibition was 55.8% (active). `COc1cccc(NCCC(=O)c2cccc([N+](=O)[O-])c2)c1` was tested, and the inhibition was 62.3% (active). Work on `N#CCSc1nnc(C2CCCCC2)n1-c1ccccc1` yielded an inhibition of 11.9%. `O=C(c1ccc(OC2CCN(Cc3ccccn3)CC2)cc1)N1CCCC(O)C1` (configuration not stated) gave an inhibition of -8.1%. For `N#CC1=C(N)C(C#N)(C#N)C(c2ccc[nH]2)C2CCCC=C12` (configuration not stated), the inhibition was 35.1%. Compound `COc1ccccc1NC(=S)NNC(=S)Nc1ccc(OC(F)F)cc1` has an inhibition of 5.4%. For `O=C(c1ccc(Cl)nc1)N1CCc2ccccc2C1`, the inhibition was 5.7%. `CCc1ccc2c(c1)CCCN2C(=O)c1ccccc1C(=O)O` was tested, and the inhibition was -10%. For `Cc1nn(-c2ccccc2)c2[nH]c(=O)c(CNc3ccc4c(c3)OCCO4)cc12`, the inhibition was 54.2% (active). `COc1cc2c(cc1O)CC[n+]1cc3c(OC)c(OC)ccc3cc1-2` was tested, and the inhibition was 39.9%. Work on `NC(=O)Cc1ccc(C(=O)c2ccccc2F)s1` yielded an inhibition of -7%. Compound `COc1ccc(/C=N/Nc2cc(N3CCCC3)nc(N3CCCC3)n2)cc1` has an inhibition of 49%.
